Assay results as given in PubChem BioAssay (NCATS).
Inconclusive results are not listed. Active and inactive are the calls of the source. Calls follow the shape of the dose curve; as a rule, active = well fitted curve in the direction sought with a large enough effect; inconclusive = small, poorly fitted or top-dose-only effect, or another doubt; inactive = no such curve, though single readings can be large; an effect the other way counts as inactive or inconclusive.

What was measured:
[1] = target: Glutathione peroxidase 1 (Homo sapiens) (UniProt P07203); test: Primary qHTS Assay for Inhibitors of Recombinant Selenoprotein Glutathione Peroxidase 1 (GPX1) (AID 1845191); also: nearly all actives have a fitted effect of over 65% in size; as to activity, negative = inhibition: % is scaled to controls: 0 for no effect and ±100 for the full control effect
Sequence of Glutathione peroxidase 1 (Homo sapiens) (P07203 whole entry, looked up): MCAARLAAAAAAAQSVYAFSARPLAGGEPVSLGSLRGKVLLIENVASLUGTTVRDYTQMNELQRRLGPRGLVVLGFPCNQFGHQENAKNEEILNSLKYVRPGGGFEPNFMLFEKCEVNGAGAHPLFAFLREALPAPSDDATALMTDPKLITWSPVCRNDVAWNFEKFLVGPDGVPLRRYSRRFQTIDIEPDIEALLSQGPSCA
In short: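 10 nM GPX1 + cpd, 30 min RT; start w/ 1 mM GSH, 0.5 mM cumene hydroperoxide, 0.5 mM NADPH, 100 nM GR, 0.01% BSA; buffer 50 mM Tris-HCl pH 7.5, 2 mM EDTA, 150 mM NaCl; Fl 340/450, 0 & 15 min.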

[2] = target: Phospholipid hydroperoxide glutathione peroxidase GPX4 (Homo sapiens) (UniProt P36969); test: Primary qHTS Assay for Inhibitors of Recombinant Selenoprotein Glutathione Peroxidase 4 (GPX4) (AID 1845192); also: nearly all actives have a fitted effect of over 65% in size; as to activity change, negative = inhibition: series mostly up to about 50 µM; % is scaled to controls: 0 for no effect and ±100 for the full control effect
Sequence of Phospholipid hydroperoxide glutathione peroxidase GPX4 (Homo sapiens) (P36969 whole entry, looked up): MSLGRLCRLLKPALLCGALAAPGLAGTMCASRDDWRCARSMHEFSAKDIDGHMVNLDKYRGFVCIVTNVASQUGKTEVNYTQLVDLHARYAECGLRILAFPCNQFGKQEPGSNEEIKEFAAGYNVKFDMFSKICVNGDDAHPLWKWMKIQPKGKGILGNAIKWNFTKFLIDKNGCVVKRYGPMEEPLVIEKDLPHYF
In short: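 NADPH consumption, followed by fluorescence at 340/450 nm between 0 and 15 min, reports GPX4 activity via coupled glutathione reductase (100 nM). Enzyme 200 nM was pre-exposed to compound 30 min; 0.5 mM cumene hydroperoxide and 1 mM GSH served as substrates.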

[3] = target: Luciferin 4-monooxygenase (Photinus pyralis) (UniProt P08659); test: Primary firefly luciferase (FLuc) qHTS assay for identification of artifact compounds. (AID 1845220); also: nearly all actives have a fitted effect of over 60% in size; also: potency is read from the fitted curve at half-maximal effect;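 as to activity change, negative = inhibition: series mostly up to about 54 µM; plate controls were DMSO vehicle for no effect and no enzyme for full effect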
In short: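 FLuc 10 nM; luciferin 10 uM; ATP 10 uM; Tris-acetate pH 7.6, Mg-acetate 10 mM; 15 min RT preincubation; 5 min reaction; luminescence.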

[4] = tested on: Nanoluciferase (engineered Oplophorus gracilirostris luciferase); test: Primary Nanoluciferase (NLuc) qHTS assay for identification of artifact compounds. (AID 1845222);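 also: NLuc secreted into diluted conditioned medium of S16 cells; series mostly up to about 54 µM; 0% = DMSO and -100% = no enzyme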
In short: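 NLuc from S16 cell medium (1:55) plus test compounds, 15 min, room temperature. Luminescence after Nano-Glo (1:100) addition, 5 min.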

[5] = Primary redox qHTS assay for identification of artifact compounds. (AID 1845223);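 also: 0% = DMSO and 100% = reference compound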
In short: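 Amplex Red (25 uM) and HRP (250 mU/mL) in HBSS, with compounds for 15 min, then 250 uM DTT for 30 min, room temperature, dark. Fluorescence 525/598 nm read; normalized to DMSO and 10 uM DA3003; Hill fit.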

COC(=O)C1=CO[C@@H](O[C@@H]2O[C@H](CO)[C@@H](O)[C@H](O)[C@H]2O)[C@@H]2C(CO)=CC[C@]12O
inactive: Potency [1] | Potency [2] | Potency [3] | Potency [4] | Potency [5]

CN=C(N)NCCCCC/C=C(/C)CC(C)C1OC(=O)C(C)C(O)/C=C/C(C)C(O)CC(O)C(C)C(O)CCC(C)C(O)CC2(O)OC(CC(OC(=O)CC(=O)O)CC(O)CC(O)C(C)C(O)/C(C)=C/CCC1C)CC(O)C2O (stereo not given)
inactive: Potency [1] | Potency [2] | activity change, negative = inhibition [3] -2.65% [at 11.6 µM] | activity, negative = inhibition [4] -0.658% [at 11.6 µM] | redox activity (% of DA3003) [5] -4.57% [at 11.5 µM]

COC(=O)C1=COC(OC2OC(CO)C(O)C(O)C2O)C2C1C=CC2(O)CO (stereo not given)
inactive: Potency [1] | Potency [2] | Potency [3] | Potency [4] | Potency [5]

c1cn2cc(-c3ccc4cn[nH]c4c3)nc(Nc3ccc(N4CCOCC4)cc3)c2n1
inactive: Potency [1] | Potency [2] | Potency [4] | Potency [5]
active: Potency [3] 0.0536 µM

CC(C)CC(=O)OC1OC=C(CO[C@@H]2O[C@H](CO)[C@@H](O)[C@H](O)[C@H]2O)C2CC(O)C(O)(CO)C12 (stereo not given in full)
inactive: Potency [1] | Potency [2] | Potency [3] | Potency [4] | Potency [5]

C=C1CCC2C(C)(C)CCC[C@]2(C)[C@H]1C/C=C(\CO)C(=O)C(=O)O (stereo not given in full)
inactive: Potency [1] | Potency [2] | Potency [3] | Potency [4] | Potency [5]

COC(=O)[C@@]1(c2ccc(C)cc2)C[C@H]1CN1CCC(O)(c2ccccc2)CC1
inactive: Potency [1] | Potency [2] | Potency [3] | Potency [4] | Potency [5]

CN1c2ccccc2C(=O)N2CCC3c4ccccc4NC3C21 (stereo not given)
inactive: Potency [1] | Potency [2] | Potency [4] | Potency [5]
active: Potency [3] 10.5 µM

CCOc1cc(N2CCC(O)CC2)ccc1Nc1ncc2c(n1)N(C1CCCC1)CCC(=O)N2C
inactive: Potency [1] | Potency [2] | Potency [3] | Potency [4] | Potency [5]

C=C[C@H]1[C@H](O[C@@H]2O[C@H](CO)[C@@H](O)[C@H](O)[C@H]2O)OC=C(C(=O)OC)[C@H]1C[C@@H]1c2cc(O)c(O)cc2CCN1C(C)=O
inactive: Potency [1] | Potency [2] | Potency [3] | Potency [4] | Potency [5]

C=CC(C)(C)c1[nH]c2cc3c(cc2c1CC1NC(=O)C2CCCN2C1=O)C=CC(C)(C)O3 (stereo not given)
inactive: Potency [1] | Potency [2] | Potency [3] | Potency [4] | Potency [5]

C=C1C[C@]23C[C@H]1CC[C@H]2C1=C[C@H]2OC(=O)[C@@](C)([C@H]1[C@@H]3C(=O)O)[C@H]2O
inactive: Potency [1] | Potency [2] | Potency [3] | Potency [4] | Potency [5]

COC(=O)Cc1cc2c(c([N+](=O)[O-])c1)N(C(=O)CC[C@H](N)C(=O)O)CC2
inactive: Potency [1] | Potency [2] | Potency [3] | Potency [4] | Potency [5]

COc1cc(C2Oc3c(OC)cc(CCCO)cc3C2CO)ccc1O[C@H]1O[C@H](C)[C@@H](O)[C@H](O)[C@@H]1O (stereo not given in full)
inactive: Potency [1] | Potency [2] | Potency [3] | Potency [4] | Potency [5]

COc1ccc([C@@]2(O)c3c(ccc4c3OC(C)(CCC=C(C)C)C=C4)NC(=O)[C@@H]2OC)cc1 (stereo not given in full)
inactive: Potency [1] | Potency [2] | Potency [3] | Potency [4] | Potency [5]

C/C(=C/CO)CC[C@@H]1[C@@](C)(O)CCC2C(C)(C)CCC[C@]21C (stereo not given in full)
inactive: Potency [1] | Potency [2] | Potency [3] | Potency [4] | Potency [5]

CC(C)=CCC/C(C)=C/CCC1(C)Oc2c(c(O)cc3c2CN(C(CCC(=O)O)C(=O)O)C3=O)CC1O (stereo not given)
inactive: Potency [1] | Potency [2] | Potency [3] | Potency [4] | Potency [5]

COC1=CC(=O)CC(C)C12Oc1cc(OC)cc(O)c1C2=O (stereo not given)
inactive: Potency [1] | Potency [2] | Potency [3] | Potency [4] | Potency [5]

Cn1c(=O)cc(N2CCCC(N)C2)n(Cc2cc(F)ccc2C#N)c1=O (stereo not given)
inactive: Potency [1] | Potency [2] | Potency [3] | Potency [4] | Potency [5]

C/C(=C\CCC(C)CCO)C(=O)OC1(C)CCC2C(C(=O)O)=COC(OC3OC(CO)C(O)C(O)C3O)C21 (stereo not given)
inactive: Potency [1] | Potency [2] | Potency [3] | Potency [4] | Potency [5]

CCN(CC)c1ccc2c(O)c(C=Nc3ccc(CC(=O)O)c(-c4c5c(nc6ccccc46)CCC(C(=O)NN)C5)c3)c(=O)oc2c1 (stereo not given)
inactive: Potency [1] | Potency [2] | Potency [4] | Potency [5]
active: Potency [3] 6.01 µM

Nc1nc2c(c(N3CCNCC3)n1)CCC1=C2[C@@H]2CCCC[C@@H]2O1
inactive: Potency [1] | Potency [2] | Potency [3] | Potency [4] | Potency [5]

COC(=O)c1ccnc(-c2cc(C(=O)NCCc3ccccc3)ccn2)c1
inactive: Potency [1] | Potency [2] | Potency [3] | Potency [4] | Potency [5]

OC[C@H]1O[C@@H](O[C@H]2[C@H](OCc3ccccc3)O[C@H](CO[C@@H]3OC[C@@H](O)[C@H](O)[C@H]3O)[C@@H](O)[C@@H]2O)[C@H](O)[C@@H](O)[C@@H]1O
inactive: Potency [1] | Potency [2] | Potency [3] | Potency [4] | Potency [5]

CC1(C)CCCC2(C)C(CO)C(CO)=CCC12 (stereo not given)
inactive: Potency [1] | Potency [2] | Potency [3] | Potency [4] | Potency [5]

C=C(C)C(=O)OC1CC2(C)OC(=CC2=O)C(=C)CC2OC(=O)C(COC)C12 (stereo not given)
active: Potency [3] 10.5 µM
inactive: Potency [1] | Potency [2] | Potency [4] | Potency [5]

O=C(/C=C/c1ccc(O)cc1)OC1[C@H](O)CC(O)(C(=O)O)C[C@H]1O (stereo not given in full)
inactive: Potency [1] | Potency [2] | Potency [3] | Potency [4] | Potency [5]

CC1(C)CCCC2(C)C1CC=C1C(=O)OC(O)C12O (stereo not given)
inactive: Potency [1] | Potency [2] | Potency [3] | Potency [4] | Potency [5]

O=C(OCC1=CC(O)C2C=CO[C@@H](O[C@@H]3O[C@H](CO)[C@@H](O)[C@H](O)[C@H]3O)C12)c1ccccc1 (stereo not given in full)
inactive: Potency [1] | Potency [2] | Potency [3] | Potency [4] | Potency [5]

O=C1NC(Cc2ccccc2)C(=O)N2CCCC12 (stereo not given)
inactive: Potency [1] | Potency [2] | Potency [3] | Potency [4] | Potency [5]

COc1ccc(/C=C\C(=O)O)c(O[C@@H]2O[C@H](CO)[C@@H](O)[C@H](O)[C@H]2O)c1
inactive: Potency [1] | Potency [2] | Potency [3] | Potency [4] | Potency [5]

Cc1c(F)cc(C(=O)NC2CC2)cc1-c1c(F)cn2c(C(C)(C)C)nnc2c1F
inactive: Potency [1] | Potency [2] | Potency [3] | Potency [4] | Potency [5]

CC[C@H]1OC(=O)[C@H](C)[C@@H](O[C@H]2C[C@@](C)(OC)[C@@H](O)[C@H](C)O2)[C@H](C)[C@@H](O[C@@H]2O[C@H](C)C[C@H](N(C)C)[C@H]2O)[C@](C)(O)C[C@@H](C)C(=O)[C@H](C)[C@H]2OC(=O)O[C@@]21C
inactive: Potency [1] | Potency [2] | Potency [3] | Potency [4] | Potency [5]

COc1c2c(c(C)c3c1C(=O)OC3)OC1(C)CC(O)C(C(C)(C)O)C(C)(CCC(=O)O)C1C2 (stereo not given)
inactive: Potency [1] | Potency [2] | Potency [3] | Potency [4] | Potency [5]

CC1OC(OC2C(OC3C(O[C@H]4CC[C@@]5(C)C(CC[C@]6(C)C5C(=O)C=C5C7CC(C)(C)CC(O)[C@]7(C)CC[C@]56C)C4(C)C)OC(C(=O)O)C(O)C3O)OCC(O)C2O)C(O)C(O)C1O (stereo not given in full)
inactive: Potency [1] | Potency [2] | activity change, negative = inhibition [3] 2.88% [at 11.6 µM] | activity, negative = inhibition [4] -14.3% [at 11.6 µM] | redox activity (% of DA3003) [5] 2.04% [at 11.5 µM]

Nc1ccc(-c2cccc3c(=O)cc(N4CCOCC4)oc23)cc1
inactive: Potency [1] | Potency [2] | Potency [3] | Potency [4] | Potency [5]

COC(=O)C1=CO[C@@H](O[C@@H]2O[C@H](CO)[C@@H](O)[C@H](O)[C@H]2O)[C@H]2[C@@H]1C=C[C@@]21C=C([C@H](C)O)C(=O)O1
inactive: Potency [1] | Potency [2] | Potency [3] | Potency [4] | Potency [5]

C=C1CN(Cc2ccc(C(=O)Nc3ccccc3N)cc2)C(=O)c2ccccc21
inactive: Potency [1] | Potency [2] | Potency [3] | Potency [4] | Potency [5]

COc1cc(Br)c(Nc2nc(-c3c(C)nc4ncccn34)cs2)c(Br)c1
inactive: Potency [1] | Potency [2] | Potency [3] | Potency [4] | Potency [5]

O=C1NC(Cc2c[nH]c3ccccc23)C(=O)NC1Cc1c[nH]c2ccccc12 (stereo not given)
inactive: Potency [1] | Potency [2] | Potency [3] | Potency [4] | Potency [5]

OC[C@H]1O[C@@H](OCCc2ccc(O)cc2)[C@H](O[C@@H]2OC[C@](O)(CO)[C@H]2O)[C@@H](O)[C@@H]1O
inactive: Potency [1] | Potency [2] | Potency [3] | Potency [4] | Potency [5]

COc1cc2ncnc(Nc3ccc(O)cc3)c2cc1OC
inactive: Potency [1] | Potency [2] | Potency [3] | Potency [4] | Potency [5]

O=S(=O)(NCC1CC1)c1ccc(Nc2nccc(N3CCCc4cc(O)ccc43)n2)cc1
inactive: Potency [1] | Potency [2] | Potency [3] | Potency [4] | Potency [5]

N#CC(c1ccnc(OCc2ccc(CN3CCOCC3)cc2)n1)c1nc2ccccc2s1 (stereo not given)
inactive: Potency [1] | Potency [2] | Potency [4] | Potency [5]
active: Potency [3] 0.426 µM

CCC1C(=O)OC23C=C[C@@H]4C(C(=O)O)=CO[C@H](O[C@@H]12)[C@@H]43 (stereo not given in full)
inactive: Potency [1] | Potency [2] | Potency [3] | Potency [4] | Potency [5]

CN1CCN(c2ccc(C(=O)Nc3n[nH]c4ccc(Cc5cc(F)cc(F)c5)cc34)c(NC3CCOCC3)c2)CC1
inactive: Potency [1] | Potency [2] | Potency [3] | Potency [4] | Potency [5]

CC(=O)O[C@H]1CC[C@@]2(C)C(CC[C@@H](C)[C@]23Cc2c(O)cc4c(c2O3)CN([C@@H](CCC(=O)O)C(=O)O)C4=O)C1(C)C (stereo not given in full)
inactive: Potency [1] | Potency [2] | Potency [3] | Potency [4] | Potency [5]
